Bioassay records as filed in PubChem BioAssay.
GPT2 inhibitor: GPT2 alanine aminotransferase inhibition | Q8TD30 | Recombinant GPT2, coupled pyruvate oxidase/HRP Amplex Red fluorescence | Potency, µM (highest dose often 57.7 µM), inactives show at the highest dose activity change, negative = inhibition, hits mostly inhibitors | 0.25% of 100,000 active; note: potency is the fitted concentration of half-maximal effect; nearly all actives have a fitted effect of over 60% in size
Target sequence (Q8TD30 whole entry, looked up): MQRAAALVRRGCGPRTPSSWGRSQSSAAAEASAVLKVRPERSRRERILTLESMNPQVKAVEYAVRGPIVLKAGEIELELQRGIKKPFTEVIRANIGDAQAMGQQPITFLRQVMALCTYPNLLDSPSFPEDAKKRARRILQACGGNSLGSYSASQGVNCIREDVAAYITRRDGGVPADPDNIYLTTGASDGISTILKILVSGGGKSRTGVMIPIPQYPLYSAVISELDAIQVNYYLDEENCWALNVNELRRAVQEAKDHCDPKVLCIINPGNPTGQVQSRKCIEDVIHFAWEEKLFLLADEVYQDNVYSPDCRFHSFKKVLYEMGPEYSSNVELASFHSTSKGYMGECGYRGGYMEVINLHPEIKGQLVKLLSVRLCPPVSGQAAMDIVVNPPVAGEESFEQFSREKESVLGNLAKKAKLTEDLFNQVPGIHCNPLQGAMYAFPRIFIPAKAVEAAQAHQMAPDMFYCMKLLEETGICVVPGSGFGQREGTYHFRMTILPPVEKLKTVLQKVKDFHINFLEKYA
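Inhibition is scored from Amplex Red fluorescence generated when pyruvate oxidase and HRP act on pyruvate released by GPT2. Reactions contain 10ng/uL enzyme, 250uM a-KG and 2mM L-alanine and run 30 min at room temperature.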
SNCA viab count: counter-screen for SNCA expression inhibitors: cell viability; HEK-293-SNCA-luc viability, GF-AFC fluorescence, 24 h; Potency, µM (top dose mostly 57.1 µM), inactives show top-dose activity change, negative = cytotoxicity, hits mostly cytotoxic; 0.12% of 150,000 active; AID 1671193;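 note: potency is the fitted concentration of half-maximal effect; 0% = DMSO-treated cells and -100% = medium-only wells without cells; nearly all actives have a fitted effect of over 30% in size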
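HEK-293-SNCA-luc cells (1500/well) plated 24 h, then exposed 24 h to a dilution series; GF-AFC added 30 min at 37C, fluorescence 405/540 nm; normalised to medium-only and DMSO wells, Hill fit.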
IP6K1 inh: inhibitors of human IP6K1. AID 1645851. activity change, % (series mostly up to about 58 µM). Q92551. 0.81% of 140,000 active. IP6K1 kinase, ADP-Glo luminescence, 2 h; hits give low values; in the data active = activity change below about -25%
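ADP-Glo luminescence measures ADP made by human IP6K1 during a 2 h RT reaction with ATP/IP6 (mix at 1.3 mM/130 uM); top library doses 57.5 and 19.1 uM final.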
SNCA expr inhib: inhibitors of alpha-synuclein (SNCA) gene expression; Potency, µM (doses to about 57.2 µM), without a hit: at the top dose activity change, negative = inhibition, usual class: inhibitors; AID 1671194; HEK-293 SNCA-luciferase knock-in, luminescence, 24 h; 0.17% of 140,000 active;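 note: potency is the fitted concentration of half-maximal effect; plate controls were DMSO cells for no effect and cell-free wells for full effect; nearly all actives have a fitted effect of over 45% in size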
IP6K1 conf: confirmation of human IP6K1 inhibitors; recombinant IP6K1 kinase, ADP-Glo luminescence, 2 h; 13% of 1,200 active; Potency, µM (highest dose often 49 µM), for the others: at the highest dose activity change, negative = inhibition, usual class: inhibitors; shares compounds with IP6K1 inh; note: potency is the fitted concentration of half-maximal effect; nearly all actives have a fitted effect of over 65% in size
Numbers without * were called inactive; i = inactive; ? = inconclusive; . = no result shown; ! = not confirmed by another sample; [ ] = another dose, or the depositor's remark. Sampled rows, rich in hits. Any-hit rate of the full collection: about 1%. Unless noted, calls come from the whole dose curve; as a rule, active = well fitted curve in the direction sought with a large enough effect; inconclusive = small, poorly fitted or top-dose-only effect, or another doubt; inactive = no such curve, though single readings can be large; an effect the other way counts as inactive or inconclusive. Unless noted, % is set by controls: 0 for no effect and ±100 for the full control effect.

SMILES	GPT2 inhibitor	SNCA viab count	IP6K1 inh	SNCA expr inhib	IP6K1 conf
CCc1cc(N2CCC(Oc3ccccc3OC)(C(=O)O)CC2)nc(C)n1	3%[11.5 µM]	-5%	-32*	15%	-11%
COc1ccc(CNC(=O)CNC(=O)c2ccc(-c3cnc4ccccc4c3)cc2)cc1	.	.	8	.	.
COc1cc(C(=O)Nc2ccc3nn(-c4ccc(F)cc4)nc3c2)cc(OC)c1OC	.	3%	-6	-2%	.
Cc1ccc(-c2nnc3ccc(Nc4cccc(N(C)C)c4)nn23)nc1	2%[88.5 µM]	-9%[87.6 µM]	-25*	3%[87.6 µM]	-11%
O=C(NC1CCN(C(=O)c2ccc(-c3cncnc3)cc2)CC1)c1ccccc1Cl	-2%	5%[12.5 µM]	-8	2%	.
CC(c1ccccc1)N1CCN(c2cccc(CN(C)S(C)(=O)=O)c2)CC1 (centres undefined)	.	.	28	.	.
Cc1ccc(Cn2c(-c3ccccc3)nc3ccccc32)cc1	.	10%	-27*	24%	-15%
COc1cccc(CNC(=O)C2CCN(c3nccc(Nc4ccccc4OC)n3)CC2)c1	i	-6%	15	4%	.
COc1ccc(-c2cccc(C(=O)NCCCc3ccccc3)c2)nn1	.	.	6	.	.
COc1ccc2nc3n(c2c1)[C@@H](CNS(=O)(=O)c1ccc(F)cc1)COC3	i	-1%[87.6 µM]	-2	-1%[87.6 µM]	.
N#Cc1ccc2ncnc(NCCc3ccccc3)c2c1	-21%	-4%	-45*	.	10µM*
Cc1nn(-c2ccccc2)c2c1C(C(C)C)N(C1CN(C(=O)C3CCCC3)C1)C2=O (centres undefined)	.	.	16	.	.
CCCc1nnc(NC(=O)c2nc(S(=O)(=O)Cc3ccc(C)cc3)ncc2Cl)s1	.	28µM*	-33*	5µM*	?
c1cn(-c2ccc(-c3nc(C4CCOC4)no3)cc2)cn1 (centres undefined)	i[11.5 µM]	-6%	-28*	10%	-14%
CC(C)c1ccc(Nc2c(-c3ccsc3)nc3ccc(Cl)cn23)cc1	.	10%	-31*	1%	-11%
Cn1c(=O)c2[nH]c(-c3ccc(S(=O)(=O)O)cc3)nc2n(C)c1=O	-7%	0%	.	-10%	9%
O=C(c1ccc(Cl)nc1)N1CCCN(c2ccc3nnc(C4CC4)n3n2)CC1	.	.	7	.	.
Cc1ccc(S(=O)(=O)c2nc(-c3cccs3)oc2N2CCC(C)CC2)cc1	.	11%	-20	40%	.
CCN1Cc2cc(F)ccc2N(CC(O)Cc2ccccc2)CCC1=O (centres undefined)	.	.	1	.	.
CCN1CCC2(CCC1=O)CN(Cc1nc(CCOC)no1)CCN2C (centres undefined)	-3%[11.5 µM]	-1%	-33*	-29%	-5%
Cc1cc(C)cc(NC(=O)CCCc2nc(-c3ccco3)no2)c1	.	0%	-27*	5%	-14%
CCOc1ccc(CNC(=O)C2CCN(S(=O)(=O)c3cn(C)cn3)CC2)cc1	.	7%	-26*	-15%	17%
c1cnc2nc(-c3c[nH]c4ncccc34)[nH]c2c1	-58%[88.5 µM]	-29%[87.6 µM]	-44*!	55%[87.6 µM]	?
S=C(Nc1cccc2ccccc12)N[C@H]1CO[C@H]2[C@@H]1OC[C@H]2OCc1ccccc1	2%[88.5 µM]	-27%[87.6 µM]	3	-19%[87.6 µM]	.
CC(C)CN(CCNC(=O)c1cn(C)c2ccc(S(=O)(=O)N3CCCC3)cc2c1=O)CC(C)C	.	-17%	29	32%	-8%
SMILES	GPT2 inhibitor	SNCA viab count	IP6K1 inh	SNCA expr inhib	IP6K1 conf
Cc1oc2ccc(O)c(CN(C)Cc3ccccc3)c2c1C(=O)Nc1ccccc1	.	-26%	-28*	-29%	3%
O=C(c1ccc(-c2ncc3cnc(-c4ccccc4)cn23)cc1)N1CCc2cccnc21	-5%[88.5 µM]	?	-4	?	.
C[C@@H]1CN(C(=O)c2cnc3c(O)cccn3c2=O)CC[C@@]1(O)C1CCC1	?	17%	-28*	18%	-11%
CN(Cc1cccn1C)C1CCCc2ccccc21 (centres undefined)	i	6%[87.6 µM]	-15	38%[87.6 µM]	.
COc1ccc(S(=O)(=O)N2CCC3(CC2)CC(N2CCOCC2)CCO3)cc1 (centres undefined)	1%	-8%	-26*	-25%	-16%
Cn1nnnc1SCCNCc1cc(Br)ccc1OCc1ccccc1Cl	.	?	-41*	?	-10%
CC1(Cc2ccc3c(c2)OCO3)CCCN(C(=O)CCCn2ccnc2)C1 (centres undefined)	-1%	-1%	8	-21%	.
COc1ccccc1-c1nc2c(c(SCc3cc(C)ccc3C)n1)Cc1c(CO)cnc(C)c1O2	.	-16%	-27*	-23%	-4%
CCOC(=O)c1cccc(NC(=O)N2CC[C@@H](CC(=O)Nc3ccccc3)[C@@H](CC)C2)c1	0%	-6%	8	3%	.
COc1cccc(-c2noc(CC3CCN(C(=O)COc4cccc(C)c4)CC3)n2)c1	0%	-12%	-25*	-17%	-18%
Cc1ccc(NC(=O)c2nc(S(C)(=O)=O)ncc2N(Cc2ccco2)Cc2ccco2)cc1C	.	8%	-29*	-7%	-5%
COCc1cc(C)nc2sc3c(c12)NC(c1ccc(O)c(OC)c1)N(c1ccccc1)C3=O (centres undefined)	.	?	-7	73%	.
COc1ccc(-c2[nH]nc3ncc(-c4cccnc4)nc23)cc1F	-12%[88.5 µM]	?	-2	2.8µM*	.
COc1ccc(N2CCN(C(=O)CC3CCCCN(Cc4ccccc4)C3=O)CC2)cc1 (centres undefined)	?	-9%	-4	-14%	.
CNC(=O)c1ccccc1Nc1cc(Nc2ccc(N3CCOCC3)cc2OC)ncc1C(F)(F)F	22µM*	-26%	-53*	.	?
COc1ccc2nc3n(c2c1)[C@@H](CNC(=O)c1ccc(F)cc1)COC3	-23%[88.5 µM]	-13%[87.6 µM]	-26*	0%[87.6 µM]	?
CCOC(=O)c1cnc2ccc(-c3cncc(NS(=O)(=O)c4ccccc4)c3)cn12	i	-7%	-10	.	?
CCOC(=O)CN(Cc1cccs1)[C@@H]1C[C@@H]2CO[C@H](C(C)C)C[C@@H]2C1	.	.	18	.	.
Cc1cccc(NC(=O)c2nc(S(C)(=O)=O)ncc2Cl)c1	.	20µM*	-10	?	.
O=C(O)C(Cc1cc(I)c(O)c(I)c1)c1ccccc1 (centres undefined)	-16%	-28%[23.9 µM]	26	8%[25.6 µM]	.
CCc1nc(C)sc1C(=O)N1CCCC(c2[nH]ncc2-c2ccccc2)C1 (centres undefined)	-23%[11.5 µM]	-15%	-30*	-9%	-19%
O=C1c2cnc(-c3cc4ccccc4o3)nc2OCCN1CC1CC1	?	-4%[87.6 µM]	-8	?	.
Cc1ccc(-c2cc(O)c3c(c2)CNCCO3)s1	-9%	6%	-5	71%	.
CCCC(O)CN1CCC(=O)N(Cc2ccccc2)Cc2cc(OC)ccc21 (centres undefined)	.	.	-1	.	.
COc1cccc(C(=O)N2CCC(c3nc(C4CCOC4)no3)CC2)c1 (centres undefined)	i[11.5 µM]	7%	-37*	3%	-13%
O=C(NCCN1CCCCC1)c1ccc(-c2ccc(N3CCSCC3)nc2)cc1	i	3%	-1	59%	.
CCOc1ccccc1NC(=O)n1ncc2cc(Cl)ccc21	.	1%	-37*	155%	-6%
